Assay results: PubChem BioAssay AID489012 (National Center for Advancing Translational Sciences (NCATS), 2010)
Records with an inconclusive call do not appear. Entries that show only a call come without a potency. Calls of active or inactive are those of the source. Calls come from the whole dose curve; as a rule, active = well fitted activation curve with a large enough effect; inconclusive = small, poorly fitted or top-dose-only effect; inactive = no such curve, though single readings can be large or run the other way.

Target: Relaxin receptor 1 (Homo sapiens) (UniProt Q9HBX9)
Assay: qHTS Assay for Agonists of the Relaxin Receptor RXFP1: RXFP1 Hit Validation; note: nearly all actives have a fitted effect of over 65% in size;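 for activation: cAMP rise lowers the TR-FRET signal in lysed cells with PDE4 inhibitor present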
Potency is the fitted concentration of half-maximal effect.

Chain of Relaxin receptor 1 (Homo sapiens) (Q9HBX9 whole entry, looked up): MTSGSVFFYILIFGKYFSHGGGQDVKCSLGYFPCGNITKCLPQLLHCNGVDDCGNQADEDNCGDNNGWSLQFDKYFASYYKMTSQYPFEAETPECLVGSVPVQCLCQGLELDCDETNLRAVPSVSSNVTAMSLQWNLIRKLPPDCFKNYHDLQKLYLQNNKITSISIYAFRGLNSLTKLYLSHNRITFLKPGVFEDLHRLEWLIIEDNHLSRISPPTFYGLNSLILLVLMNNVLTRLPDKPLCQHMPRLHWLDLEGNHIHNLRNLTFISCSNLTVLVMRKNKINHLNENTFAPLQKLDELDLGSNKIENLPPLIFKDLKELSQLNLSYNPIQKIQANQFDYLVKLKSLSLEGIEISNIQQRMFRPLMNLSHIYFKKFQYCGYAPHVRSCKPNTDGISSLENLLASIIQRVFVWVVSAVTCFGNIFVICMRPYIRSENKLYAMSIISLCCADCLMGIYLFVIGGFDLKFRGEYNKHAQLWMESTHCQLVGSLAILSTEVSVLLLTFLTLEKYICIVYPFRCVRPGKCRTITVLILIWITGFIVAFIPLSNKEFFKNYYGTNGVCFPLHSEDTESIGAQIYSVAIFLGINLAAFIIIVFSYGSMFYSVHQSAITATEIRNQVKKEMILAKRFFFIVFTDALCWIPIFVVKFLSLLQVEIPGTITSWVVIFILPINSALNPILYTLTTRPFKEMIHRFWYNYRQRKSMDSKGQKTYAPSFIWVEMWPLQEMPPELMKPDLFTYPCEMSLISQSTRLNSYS

`COc1ccc(/C=C2/SC(=O)N(CCC(=O)Nc3ccc(C)cc3)C2=O)cc1OC` was tested, and the Potency was “inactive”.

For `CC(C)C(=O)Nc1ccc(Nc2ccccc2)cc1`, the Potency was “inactive”.

For `CCN(c1ccccc1)S(=O)(=O)c1ccc(OC)c(NC(=O)C2CC(=O)N(Cc3ccccc3)C2)c1` (stereo not given), the Potency was “inactive”.

`CC(C)n1c(CN2CCN(C(=O)c3ccco3)CC2)nc2c1c(=O)n(C)c(=O)n2C` was tested, and the Potency was “inactive”.

In the case of `Nc1cc2ccncc2c2ccccc12`, the Potency is reported as “inactive”.

`CCc1nnc(NC(=O)CSc2nc(C)nc3c2c(=O)n(C)c(=O)n3C)s1` was tested, and the Potency was 17.3 µM (active).

In the case of `O=C(Oc1ccccc1)Oc1ccc2c(c1)oc(=O)c1ccccc12`, the Potency is reported as 21.8 µM (active).

In the case of `CN(C)c1ccc2nc3c(=O)[nH]c(=O)nc-3n(CC(O)C(O)C(O)CO)c2c1` (stereo not given), the Potency is reported as “inactive”.

`Cc1ccccc1OCC(=O)Nc1sc(C(=O)Nc2cccc(C)c2C)c(C)c1C#N` was tested, and the Potency was 6.15 µM (active).

In the case of `Nc1nnc(CC(=O)N/N=C/c2ccc(-c3ccc(Cl)cc3Cl)o2)s1`, the Potency is reported as “inactive”.

`Cc1cccc(NC(=O)c2ccccc2NC(=O)C2CCCCC2)c1C` was tested, and the Potency was “inactive”.

`CC(C(=O)Nc1cccnc1)n1cc([N+](=O)[O-])cn1` (stereo not given) was tested, and the Potency was “inactive”.

In the case of `COC(=O)[C@@H]1C[C@@]2(O)[C@H](O)[C@H](O)[C@H](O)C[C@H]2N1Cc1cc(F)ccc1F`, the Potency is reported as “inactive”.

With `Cc1ccccc1NC(=O)c1ccccc1NC(=O)c1ccco1` the Potency was “inactive”.

With `COCCNC(=O)NC(=O)COC(=O)C12CC3CC(CC(NC(C)=O)(C3)C1)C2` the Potency was “inactive”.

In the case of `O=C(CN1C(=O)c2cccc3cccc(c23)C1=O)NCCN1CCOCC1`, the Potency is reported as “inactive”.

In the case of `Cc1cc(C)c(NC(=O)CS(=O)CC(=O)Nc2ccc(F)cc2F)c(C)c1` (stereo not given), the Potency is reported as “inactive”.

With `O=C(Nc1ccccc1C(=O)NCCc1ccc(O)cc1)c1ccco1` the Potency was “inactive”.

For `CC[n+]1ccc(/C=C/c2ccc(N(C)C)cc2)c2ccccc21`, the Potency was “inactive”.

For `O=C(O)CCC(=O)N1CCN(c2nc(-c3ccccc3Cl)c3cc(Br)ccc3n2)CC1`, the Potency was “inactive”.

`Cc1cc(NC(=O)c2ccccc2F)nc2c1c(=O)oc1ccccc12` was tested, and the Potency was 17.3 µM (active).

In the case of `Cc1cc2c(SCC(=O)NCC3CCCO3)ncnc2s1` (stereo not given), the Potency is reported as “inactive”.

`COC(=O)Cn1cnc2c(C#N)c3n(c2c1=O)CCCC3` was tested, and the Potency was 24.5 µM (active).

For `O=C(Nc1ccccc1C(=O)NCc1ccc(Cl)cc1)c1ccco1`, the Potency was “inactive”.

With `CCOC(=O)/C(C#N)=C/c1c(N2CCN(CC)CC2)nc2c(C)cccn2c1=O` the Potency was “inactive”.
